Screens as filed in PubChem BioAssay.
PAD4 inh: human PAD4 inhibitors, primary screen, biochemical, fluorescence polarization, 1536-well format | recombinant PAD4, RCA probe fluorescence polarization | inhibition, % at 6.36 µM | 0.41% of 330,000 active;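 active = percent inhibition above a cutoff equal to the mean of all tested compounds plus 3 SD, cut at about 15% in these data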;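 note: 0% = PAD4 with RCA probe and DMSO and 100% = probe without PAD4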
GSTO1 inh: inhibitors of recombinant GSTO1, primary screen, counter-screen for RBBP9 inhibitor project, biochemical, fluorescence polarization; activity-based probe fluorescence polarization; inhibition, % at 5.96 µM; 1.1% of 300,000 active;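 active = inhibition above the campaign mean inhibition plus 3 SD, cut at about 35% in these data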;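 note: 0% = GSTO1-1 with DMSO and 100% = wells lacking GSTO1-1 enzyme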
Target sequence (P78417 whole entry, looked up): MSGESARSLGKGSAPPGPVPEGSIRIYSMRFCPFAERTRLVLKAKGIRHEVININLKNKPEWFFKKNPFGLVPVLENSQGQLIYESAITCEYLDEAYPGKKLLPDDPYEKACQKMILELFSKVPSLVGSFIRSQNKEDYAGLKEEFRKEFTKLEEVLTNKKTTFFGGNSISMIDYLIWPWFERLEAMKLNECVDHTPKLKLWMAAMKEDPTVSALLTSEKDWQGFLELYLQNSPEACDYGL
LYPLA2 inh: LYPLA2 inhibitors, primary screen, counter-screen for PME1 inhibitor project, biochemical, fluorescence polarization, FP-Rh probe ABPP; 0.38% of 320,000 active; recombinant LYPLA2; inhibition, % at 5.9 µM; AID 2177, 2009; Acyl-protein thioesterase 2 (Homo sapiens), O95372;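 active = inhibition above the screen-wide mean plus 3 SD, limit set per campaign, cut at about 26% in these data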;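 note: 0% = LYPLA2 with DMSO and 100% = wells lacking LYPLA2 enzyme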
Target sequence (O95372 whole entry, looked up): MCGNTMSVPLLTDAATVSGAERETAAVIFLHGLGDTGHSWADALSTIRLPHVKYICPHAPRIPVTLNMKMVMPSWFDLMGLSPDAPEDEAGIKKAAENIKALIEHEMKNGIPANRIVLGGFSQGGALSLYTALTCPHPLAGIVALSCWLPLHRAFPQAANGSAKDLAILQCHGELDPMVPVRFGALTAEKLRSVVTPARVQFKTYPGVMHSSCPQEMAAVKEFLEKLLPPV
PME-1 inh: PME-1 inhibitors via competitive probe labeling, primary screen, biochemical, fluorescence polarization, FP-Rh probe, HTS; recombinant PME-1; inhibition, % at 5.9 µM; 0.53% of 320,000 active; AID 2130, 2009;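 active = inhibition above the campaign mean of all compounds plus 3 SD, cut at about 26% in these data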;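 note: competitive labeling of PME-1 active site by serine hydrolase directed probe; 0% = PME-1 with DMSO and 100% = wells lacking PME-1 enzyme; inhibitors block probe labeling so polarization falls and inhibition rises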
LYPLA1 counter: LYPLA1 inhibitors, primary screen, counter-screen for PME1 inhibitor project, biochemical, fluorescence polarization, FP-Rh probe ABPP | inhibition, % at 5.9 µM | recombinant LYPLA1 | 0.16% of 320,000 active;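 active = inhibition above the mean of all tested compounds plus 3 SD, set per campaign, cut at about 14% in these data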;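 note: inhibitors block serine hydrolase probe labeling of LYPLA1 so polarization falls; 0% = enzyme with DMSO and 100% = wells lacking LYPLA1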
Fam108B inh: mouse Fam108B serine hydrolase inhibitors, primary screen, counter-screen for RBBP9 inhibitor project, biochemical, fluorescence polarization | inhibition, % at 9.51 µM | AID 1947, 2009 | recombinant Fam108B, FP-Rh probe fluorescence polarization | 0.33% of 300,000 active;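 active = inhibition above the screen mean inhibition plus 3 SD, computed separately per campaign, cut at about 18% in these data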;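 note: inhibitors lower polarization as less probe binds the enzyme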
Fam108b confirm: mouse Fam108b serine hydrolase inhibitors, confirmation, counter-screen for RBBP9 inhibitor project, biochemical, fluorescence polarization, triplicate; shares compounds with Fam108B inh; recombinant Fam108b, FP-Rh probe fluorescence polarization; inhibition, % at 9.51 µM; 44% of 930 active;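 active = inhibition above a limit from the primary screen, the mean over all compounds plus 3 SD, cut at about 19% in these data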;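 note: 0% = median of active Fam108b wells and 100% = catalytically dead S170A mutant; inhibitors free the probe so polarization falls as inhibition rises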
Fam108b ABPP HTS: inhibition of mouse Fam108b by HTS hits, late-stage follow-up, biochemical, gel-based ABPP, soluble recombinant form | 44% of 260 active | shares compounds with Fam108B inh | AID 588649, 2011 | fluorophosphonate probe | inhibition, % at 20 µM; in the data active = inhibition above about 40%
GSTO1 inh conf: GSTO1 inhibitor hit confirmation, counter-screen for RBBP9 inhibitor project, biochemical, fluorescence polarization, triplicate; shares compounds with GSTO1 inh; recombinant GSTO1, probe fluorescence polarization; inhibition, % at 5.96 µM; 54% of 2,400 active; AID 2176, 2009;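 active = inhibition above the primary screen's cutoff, its mean inhibition plus 3 SD, cut at about 35% in these data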;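 note: loss of polarization as inhibitors block binding of rhodamine sulfonate ester activity probe; 0% = GSTO1 with DMSO and 100% = wells lacking GSTO1 enzyme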
LYPLA1 conf: LYPLA1 inhibitors, retest, confirmation, counter-screen for PME1 inhibitor project, biochemical, fluorescence polarization, FP-Rh probe ABPP; shares compounds with LYPLA1 counter; recombinant LYPLA1; inhibition, % at 5.9 µM; 69% of 480 active;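 active = mean inhibition across replicates above the hit cutoff set in the primary screen, cut at about 15% in these data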;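 note: loss of FP-Rh probe labeling of LYPLA1 seen as lower polarization; 0% = LYPLA1 with DMSO and 100% = wells lacking LYPLA1 enzyme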
LYPLA2 confirm: LYPLA2 inhibitors, retest, confirmation, counter-screen for PME1 inhibitor project, biochemical, fluorescence polarization, FP-Rh probe ABPP; 72% of 1,100 active; recombinant LYPLA2; inhibition, % at 5.9 µM; shares compounds with LYPLA2 inh;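 active = mean inhibition across replicates above the hit cutoff set in the primary screen, cut at about 26% in these data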;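 note: blocked labeling of the enzyme by serine hydrolase FP-Rh probe lowers polarization; 0% = enzyme with DMSO and 100% = wells lacking LYPLA2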
PAD4 confirm: human PAD4 inhibitors, confirmation, biochemical, fluorescence polarization | 28% of 1,200 active | recombinant PAD4, RCA probe fluorescence polarization | inhibition, % at 6.36 µM | AID 488796, 2010 | shares compounds with PAD4 inh;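 active = mean inhibition across replicates above the hit cutoff set by the earlier primary screen, cut at about 15% in these data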;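 note: inhibitors block active-site labeling by the probe so polarization falls; 0% = PAD4 with probe and DMSO and 100% = probe without PAD4 enzyme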
Numbers without * were called inactive; nt = no result shown. Rows were chosen to be rich in hits. Some 1.8% of all compounds tested hit in one or more screens of this group.

SMILES	PAD4 inh	GSTO1 inh	LYPLA2 inh	PME-1 inh	LYPLA1 counter	Fam108B inh	GSTO1 inh conf	others
O=P(Oc1ccccc1)(Oc1ccccc1)N1CCN(c2ccc(F)cc2)CC1	5.2	5.5	2.7	-0.8	-3.7	1.9	nt
COc1ccc(O)c(CN2CCCC(C(=O)c3ccccc3SC)C2)c1 (configuration not stated)	-2.2	9.2	9.2	0.0	2.8	-0.1	nt
CC(C)OCCCNC(=O)c1c(N)n(Cc2cccs2)c2nc3ccccc3nc12	52.2*	60.1*	12.0	22.4	0.9	18.8*	-7.7	Fam108b confirm=6.8;PAD4 confirm=1.8
O=C1C(=O)c2ccccc2-c2ccccc21	81.8*	90.0*	85.4*	36.6*	82.8*	63.7*	93.5*	Fam108b confirm=65.1*;Fam108b ABPP HTS=15.0;LYPLA1 conf=85.5*;LYPLA2 confirm=90.2*;PAD4 confirm=75.7*
Cc1ccc(O)c(C)c1	-6.0	nt	4.8	1.0	2.8	nt	nt
COc1cc(OC)cc(-n2nc(C(=O)N3CCC4(CC3)OCCO4)c3ccccc3c2=O)c1	2.5	-0.9	-8.5	-1.1	-0.6	0.2	nt
CC1(C)CC(=O)C(C2(O)C(=O)NC(=O)NC2=O)=C(O)C1	3.4	67.6*	-7.5	-0.7	1.2	1.6	60.4*
[O-][n+]1onc2c1CCC1N(O)CCC21O (configuration not stated)	1.6	4.6	3.8	-2.0	-0.9	2.2	nt
CCCN1CCc2cccc3c2[C@H]1Cc1ccc(O)c(O)c1-3	4.3	93.2*	-12.9	4.6	-8.6	-1.0	8.7
Cc1nc2c(=O)n(C)c(=O)nc-2n(C)n1	76.7*	97.7*	88.5*	36.3*	87.6*	66.4*	96.2*	Fam108b confirm=81.6*;Fam108b ABPP HTS=5.0;LYPLA1 conf=82.5*;LYPLA2 confirm=95.2*;PAD4 confirm=69.4*
O=C(Nc1ccccc1)N1CC2CC(C1)c1cccc(=O)n1C2 (configuration not stated)	-0.4	2.5	-2.7	5.2	-4.9	1.3	nt
Nc1c(C(=O)OCC2CCCO2)c2nc3ccccc3nc2n1Cc1cccs1 (configuration not stated)	-9.4	38.9*	-8.5	12.2	-0.9	-0.1	5.2
Cc1cc(NC(=O)CCl)no1	1.6	87.0*	0.8	0.1	-3.9	3.0	97.7*
CC(=O)O[C@H]1C[C@@H]2CC[C@@H]3[C@H](CC[C@]4(C)C(=O)CC[C@@H]34)[C@@]2(C)C[C@@H]1OC(C)=O	-0.1	2.1	-3.6	-5.6	1.2	2.3	nt
COc1ccc(C(=O)N2C[C@H]3C[C@@H](C2)c2cccc(=O)n2C3)cc1OC	-2.7	2.0	-1.1	1.0	-0.6	0.4	nt
